In all, about 68,000 sequences were measured (“fluorescence intensity (a.u.)”: median about 9,100, highest 2% from about 16,000 on). The entries come from a sample that favours the highest values as a whole.
These sequences were tested against OsWRKY34 (Oryza sativa, UniProt Q0JBA9 1-250) (assay: protein-binding microarray (RPBM); PBS, 2% BSA, 51.3 ng/ul salmon testes DNA, 50 uM zinc acetate, 200 nM TF, 25 C, 1 h; high values mean tight binding). Settings: protein: recombinant; tags: N-terminal polyhistidine and DsRed monomer fusion (pET32a); label: CyDye5-dUTP incorporated in the synthesized complementary strand; 3' TTTTT single-stranded linker to array surface; dsDNA, one strand shown.
Method in brief: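 Transcription factors were each fused at the N-terminus to a polyhistidine tag plus DsRed and expressed in E. coli BL21-CodonPlus before Ni–NTA purification. Binding to a double-stranded custom Agilent array was carried out with 200 nM protein at 25 °C for 1 h in PBS, 2% BSA, salmon testes DNA and 50 µM zinc acetate. The binding signal is per-feature fluorescence intensity, in arbitrary units, on an Axon 4000B scanner.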

OsWRKY34, sequence (Q0JBA9 entry or part of it): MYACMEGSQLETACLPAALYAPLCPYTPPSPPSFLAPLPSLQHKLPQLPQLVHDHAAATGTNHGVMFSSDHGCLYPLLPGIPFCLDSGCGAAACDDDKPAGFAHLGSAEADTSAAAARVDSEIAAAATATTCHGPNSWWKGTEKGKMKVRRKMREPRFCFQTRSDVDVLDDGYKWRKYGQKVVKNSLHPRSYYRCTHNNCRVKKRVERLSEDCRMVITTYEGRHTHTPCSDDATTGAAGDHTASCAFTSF

In order of falling binding signal:
1. TGTTTGACGCCGTTGACTTTTTAGCACATGTTTGACCGTTCGGAGTCACCTAGTGCAG  43600 fluorescence intensity (a.u.)
2. AATGTTTGACGCCGTTGACTTTTTAGCACATGTTGACCGTCGGAGTCACCTAGTGCAG  42200 fluorescence intensity (a.u.)
3. TGTTTGACGCCGTTGACTTTTTAACACATGTTTGACCGTTCGGAGTCACCTAGTGCAG  41700 fluorescence intensity (a.u.)
4. TACATCATCTAGTGTTGCAGCAGCAGTGTGTGTAAGAGGACGGAGTCACCTAGTGCAG  28500 fluorescence intensity (a.u.)
5. ACGCCATTGACTTTTTAGCAGATGTTTGACCGTTCGTTTTCGGAGTCACCTAGTGCAG  20700 fluorescence intensity (a.u.)
6. CGGCGGGCGGGAGGGCGGCGTTGATTTCGTTGGGGTTTGCCGGAGTCACCTAGTGCAG  19100 fluorescence intensity (a.u.)
7. CGGGAGGAGGGAGGTTGTTTCGTCTGGGGTTTGATTGGGACGGAGTCACCTAGTGCAG  18200 fluorescence intensity (a.u.)
8. TGCTTTCGTTGGGTTGGGGAAGGGGAGGCGTCGCTTGGTCCGGAGTCACCTAGTGCAG  17100 fluorescence intensity (a.u.)
9. ACTGCTTTGTTCTATTTGATTATTTTTTTACTCATCAGATCGGAGTCACCTAGTGCAG  15900 fluorescence intensity (a.u.)
10. TTGATTTCGTTGGGGTTTGCGTTGCGTGCGGAGGACGGGGCGGAGTCACCTAGTGCAG  15200 fluorescence intensity (a.u.)
11. AGGCGGAGGAGGGGAGGCGGAAGGGGTTCGCGTCGGCGGCCGGAGTCACCTAGTGCAG  12200 fluorescence intensity (a.u.)
12. CGCTGATTGGGTTGGGTCGGGTTAGCTTTGGTTTCAATGCCGGAGTCACCTAGTGCAG  11200 fluorescence intensity (a.u.)
13. CGTCACTTTTTTTTCTCCCCTATTTCTTTTCTCCTTTTCTCGGAGTCACCTAGTGCAG  10900 fluorescence intensity (a.u.)
14. GCCGCGCACGCCGTCATCTCTTTTTCGTTCCATACTTCTCCGGAGTCACCTAGTGCAG  10700 fluorescence intensity (a.u.)
15. TTCGGTTGGGTGGAGGAAGCGCGGGTGAAAAAGGTGGGGACGGAGTCACCTAGTGCAG  10600 fluorescence intensity (a.u.)
16. GATAGGTTGTGTGTGTGCAGTGTGTGTTTATAAGAGGTGACGGAGTCACCTAGTGCAG  10200 fluorescence intensity (a.u.)
17. AGTTATTTATTTTGTTGTGGTTTGTTTTATAGTTAAAGGTCGGAGTCACCTAGTGCAG  10100 fluorescence intensity (a.u.)
18. AGAGAGAGGTTGCTGTTTCGATGCGTATTTCTGCAGCTTTCGGAGTCACCTAGTGCAG  10100 fluorescence intensity (a.u.)
19. ATGTTTGACACCGTTGATTTTTTAACACATGTTTGACCGTCGGAGTCACCTAGTGCAG  9910 fluorescence intensity (a.u.)
20. AGGGGAGGCGTCGCTTGGTCGCCATCTTCGTCGTTTGCTTCGGAGTCACCTAGTGCAG  9720 fluorescence intensity (a.u.)
21. ACAGCCGCGTCGCCGCTTGTCCGCCTGCGCTCGTTCTCGCCGGAGTCACCTAGTGCAG  9640 fluorescence intensity (a.u.)
22. TTTGGGGTTTGAGAAGGTTGAGGAGGAGTTGGGAGGTTGACGGAGTCACCTAGTGCAG  9580 fluorescence intensity (a.u.)
23. TTTACAGTTGATTTTGACGGGTTTGTTGGCGAGGATTTTTCGGAGTCACCTAGTGCAG  9360 fluorescence intensity (a.u.)
24. CGGACCCCATACACCTCCGCCCGATTCCCGACGCAAATCCCGGAGTCACCTAGTGCAG  9260 fluorescence intensity (a.u.)
25. CGATCCCACCGACTCCCGGCCACCTCTGCTTCCCCGGCGACGGAGTCACCTAGTGCAG  9140 fluorescence intensity (a.u.)
26. GGAATATTCTCACATCTCAGCCATCCATTTTCCATCTCAACGGAGTCACCTAGTGCAG  9090 fluorescence intensity (a.u.)
27. GCGGATGGAATGGCAAGGGAGGAAACTGGTGGGGTGGGAGCGGAGTCACCTAGTGCAG  8960 fluorescence intensity (a.u.)
28. ATAAAATAGTTGACTGGCTATCTTCTACTCCACTTGGTATCGGAGTCACCTAGTGCAG  8860 fluorescence intensity (a.u.)
29. GGCATCCTACACTCTAGCTAGCCCACAGTCCGCTGCCGGCCGGAGTCACCTAGTGCAG  8790 fluorescence intensity (a.u.)
30. CCGCTCTCCTACTGCTCGGCCAACCAGTCATGCACACATACGGAGTCACCTAGTGCAG  8790 fluorescence intensity (a.u.)
31. CCCACATTTTTTCTTCTCACTTATATGTGGGTCCCATAATCGGAGTCACCTAGTGCAG  8640 fluorescence intensity (a.u.)
32. GGCTGGGTGTTACAACTTTGTCCAAAACATCAATAATTATCGGAGTCACCTAGTGCAG  8610 fluorescence intensity (a.u.)
33. CAGCAGTGTGTGTAAGAGGAGAGAGAAGCAGTGCCCTTTACGGAGTCACCTAGTGCAG  8530 fluorescence intensity (a.u.)
34. GATTAGGGTTGTTGCCGGGGTTTGTTTGGTGTTGCGGCGGCGGAGTCACCTAGTGCAG  8510 fluorescence intensity (a.u.)
35. ATAACTCGGGTCGGACTCGGACCTCAGGCCCACGTATTCCCGGAGTCACCTAGTGCAG  8400 fluorescence intensity (a.u.)
36. TCCTATCCCTACGAGCACTTCCGAAATATTGGACTGACATCGGAGTCACCTAGTGCAG  8370 fluorescence intensity (a.u.)
37. CTCTCCTCTCATCTCATCTCATCTCCAAGGCTGGTCTTTACGGAGTCACCTAGTGCAG  8320 fluorescence intensity (a.u.)
38. TATATGTTTGGCGCTCAAAACCTAATAGTAGTTCTTATGTCGGAGTCACCTAGTGCAG  8300 fluorescence intensity (a.u.)
39. AATACTCCTCTACTCATATTAGTACAATATCACAAACTTACGGAGTCACCTAGTGCAG  8250 fluorescence intensity (a.u.)
40. GTTTGTAACGTATTTTAGCTCGCTTTATAACGGGGCAGTTCGGAGTCACCTAGTGCAG  8160 fluorescence intensity (a.u.)
41. GTCCCGGGCACCGACCACGATCCGTTCCCGCCACACAAACCGGAGTCACCTAGTGCAG  8080 fluorescence intensity (a.u.)
42. TCCGCCCTCTGACCGCGGCGCCAAAGCTCCTCCGCGCGCGCGGAGTCACCTAGTGCAG  8030 fluorescence intensity (a.u.)
